Measured values published in PubChem BioAssay AID720650 (Broad Institute, 2013).
Values without a mark were called inactive. Active and inactive are the calls of the source. The rule behind the calls is not given here.

Assay: Biochemical counterscreen for C difficile toxins, absence of UDPG, inhibitor dose response (AID 720650)
Conditions: series mostly up to 19.5 µM

SMILES | AC50
Cc1ccc2nc(-c3ccc4c(c3)OCCO4)cn2c1 | 12.4 µM (active)
O=c1oc(-c2ccc(Br)cc2)nc2ccccc12 | inactive
O=C(Nc1ccccc1F)N1C[C@@H]2N[C@H](C1)C2c1ccc(-c2cccc(F)c2)cc1 (stereo partly drawn) | inactive
COc1ccc(C2=NS(=O)(=O)N(C)C(C(=O)N3CCOCC3)=C2)cc1 | inactive
COc1ccc(/C=C2/C(=O)C(C)(C(C)C)CCC2C)cc1 (stereo not drawn) | inactive
NS(=O)(=O)c1ccc(CCNC(=O)c2ccc(CS(=O)(=O)c3ccc(Br)cc3)o2)cc1 | inactive
O=C1COc2ccc(C(=O)COC(=O)CNS(=O)(=O)c3cccc(F)c3)cc2N1 | inactive
COCCn1c(NC(=S)NC(=O)C2CC2)cc(=O)[nH]c1=O | inactive
COc1ccc(NC(=O)CSc2nccn2C)cc1S(N)(=O)=O | inactive
Cc1ccc(NNC(=O)c2ccno2)cc1Cl | 0.401 µM (active)
Cc1cc(N2CCCC2=O)cc(C)c1S(=O)(=O)Nc1c(C)nn(C)c1C | inactive
COc1ccc(/C=C2\CCC(C3CCCC3)C2=O)cc1 (stereo not drawn) | inactive
O=C(O)c1ccc2c(c1)N(Cc1cccc(F)c1)C(=O)CS2 | inactive
COCCNc1oc(/C=C/c2ccccc2)nc1C#N | inactive
COc1ccc(C2=NS(=O)(=O)N(C)C(C(=O)N3CCc4ccccc4C3)=C2)cc1OC | inactive
O=C(COc1ccccc1)Nc1ccc(S(=O)(=O)Nc2ncccn2)cc1 | inactive
COc1ccc([N+](=O)[O-])cc1NC(=S)NC(C)=O | inactive
Oc1ccc(Nc2nc(Cl)nc(NCc3ccco3)n2)cc1 | inactive
O=c1c2ccccc2oc2ccc(NCCCN3CCOCC3)cc12 | inactive

SMILES | AC50
Cc1cc(C(=O)NNc2ccc(C)c(C)c2)no1 | 0.287 µM (active)
CC(=O)Nc1cccc2cc(O)ccc12 | 11.1 µM (active)
Cc1ccc(C2=NS(=O)(=O)N(C)C(C(=O)NC(C)c3ccccc3)=C2)cc1 (stereo not drawn) | inactive
COc1cc(-c2n[nH]c(=S)n2/N=C/c2cccn2C)cc(OC)c1OC | inactive
S=c1nc(-c2cccc(Cl)c2)[nH][nH]1 | 3.82 µM (active)
NC(=O)c1ccc(NC(=O)CSc2nnc(C3CC3)n2C2CC2)cc1 | inactive
O=C(CNS(=O)(=O)c1ccccc1)N/N=C/c1ccc(O)cc1 | 14.9 µM (active)
COc1ccc(NC(=O)CN(C)C(=O)c2cccc(NS(=O)(=O)c3ccc(Br)cc3)c2)cc1 | inactive
CCCCn1c(=S)[nH]c2c(=O)n(C)c(=O)n(C)c21 | 14.9 µM (active)
CNC(=O)C[C@@H]1CC[C@H]2[C@H](COc3ccc(NS(=O)(=O)c4ccccc4C)cc3C(=O)N2C)O1 | inactive
COc1ccc(C(=O)Nc2ccccc2C(=O)O)cc1Cl | > 39 µM
O=C(NNC(=O)c1cccc2ccccc12)c1cccc(F)c1 | inactive
COc1ccc(C2=NS(=O)(=O)N(C)C(C(=O)N3CCN(C)CC3)=C2)cc1 | inactive
Cc1ccc(C)c2c1cc(C)c1nnc(SCC(=O)NCc3ccc4c(c3)OCO4)n12 | 13.1 µM (active)
CCOC(=O)C(=O)NNc1ccc(Cl)cc1 | 0.594 µM (active)
c1ccc(-c2nnc(OCC3CCCO3)c3ccccc23)cc1 (stereo not drawn) | inactive
CN(C)c1ccc(Cl)c(NC(N)=S)c1 | 19.2 µM (active)
CC1C(=O)C(C)C(c2ccc([N+](=O)[O-])cc2)NC1c1ccc([N+](=O)[O-])cc1 (stereo not drawn) | inactive
CC(C)CNC(=O)C(=O)NCC1CCCN1S(=O)(=O)c1cccs1 (stereo not drawn) | inactive
